Screening results: PubChem BioAssay, several laboratories
PolyA inh – blocks polyadenylation in yeast reporter cells | S. cerevisiae SKY197-pL101 polyadenylation reporter, beta-gal luminescence; efflux-impaired pdr1/pdr3 knockout yeast; score 100 = 6 SD above DMSO | activity score, % at 12 µM | 0.02% of 300,000 active | AID 1875;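 active means lowest replicate activity score at least 50, where 100 means six control SD above control mean; inconclusive means lowest score under 50 but half or more replicates reach 50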;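 further: yeast exposed to compound for 9 h at 30 °C; higher score means more reporter readthrough which indicates perturbed polyadenylation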
Platelet DG rel – modulates dense granule release in human platelets; human platelet-rich plasma, SFLLRN dense granule ATP release, luminescence; inhibition, %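 (compounds screened at 7.5 µM in platelet-rich plasma)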; 0.22% of 300,000 active;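 active means mean replicate score, as percent of positive control, at or above 50; inconclusive means mean below 50 but at least one replicate at or above 50; inactive means mean and every replicate below 50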
AHR act – activates the human aryl hydrocarbon receptor; P35869; AHR-responsive luciferase reporter cells, luminescence; activation, % at 5 µM; 2.5% of 320,000 active; in the data active means activation above about 47%
Target sequence (P35869 whole entry, looked up): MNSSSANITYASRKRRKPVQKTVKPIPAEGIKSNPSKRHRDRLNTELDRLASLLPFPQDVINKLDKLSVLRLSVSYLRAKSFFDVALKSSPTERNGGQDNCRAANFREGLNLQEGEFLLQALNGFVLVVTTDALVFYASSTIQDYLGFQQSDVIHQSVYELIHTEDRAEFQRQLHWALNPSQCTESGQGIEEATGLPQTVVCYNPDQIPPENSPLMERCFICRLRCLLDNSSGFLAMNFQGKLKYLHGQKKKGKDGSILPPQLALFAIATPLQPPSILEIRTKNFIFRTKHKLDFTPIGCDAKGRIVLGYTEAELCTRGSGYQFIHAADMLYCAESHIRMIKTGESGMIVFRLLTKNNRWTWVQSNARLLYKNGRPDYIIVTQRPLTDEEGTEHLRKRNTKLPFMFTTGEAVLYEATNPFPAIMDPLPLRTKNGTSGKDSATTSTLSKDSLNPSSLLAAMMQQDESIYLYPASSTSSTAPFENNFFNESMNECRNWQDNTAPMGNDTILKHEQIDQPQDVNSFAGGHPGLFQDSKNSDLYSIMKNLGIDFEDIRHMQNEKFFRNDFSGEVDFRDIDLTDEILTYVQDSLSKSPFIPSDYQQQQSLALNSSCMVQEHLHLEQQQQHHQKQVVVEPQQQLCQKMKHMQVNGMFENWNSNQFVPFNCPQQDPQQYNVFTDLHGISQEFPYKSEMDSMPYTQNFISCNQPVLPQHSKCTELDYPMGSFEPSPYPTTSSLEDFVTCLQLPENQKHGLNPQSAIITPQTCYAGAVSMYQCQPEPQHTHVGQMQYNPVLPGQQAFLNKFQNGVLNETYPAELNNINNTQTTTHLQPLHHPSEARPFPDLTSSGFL
p-CIP stab down – compounds decreasing mouse p/CIP protein stability | AID 1984 | 0.01% of 290,000 active | Q05BA5 | decrease of EGFP signal, % at 10 µM | F442A p/CIP-EGFP cells, EGFP fluorescence, 16 h;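 active means EGFP signal decrease of at least 30% at 10 µM or well 3 SD below plate mean, unless failing retest; inactive means the rest, including hits failing retest or dose response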
HIF act – HIF pathway transcriptional activation; 0.32% of 300,000 active; activation, % at 7.5 µM (by protocol); U2OS HRE-luciferase reporter, luminescence; normalized: DMSO 0%, desferrioxamine 100%;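 active means mean activation of at least 10% of the iron chelator positive control signal, with at least half of replicates also reaching 10%; inconclusive means mean and replicate majority disagree about reaching 10%; inactive means mean and most replicates under 10%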
Of the large screens only hits and unclear results are named; the others gave an inactive call. Compounds with a hit are over-represented: about 2.8% of the library has one in this group of screens.

O=C(Nc1nc2c(F)cc(F)cc2s1)C1CC(=O)N(Cc2ccco2)C1 (centres undefined)	AHR act 60
CC(Oc1ccc2c3c(c(=O)oc2c1)CCCC3)C(=O)NCC(O)c1ccccc1 (centres undefined)	HIF act 63.7
CN(C)c1nc(Nc2ccc(Cl)cc2)nc(OCC#N)n1	AHR act 49.0
COc1ccc(/C=N/Nc2ncnc3sc(C)c(C)c23)cc1	AHR act 62
FC(F)Oc1ccc(-c2csc(=Nc3cccnc3)n2CC2CCCO2)cc1 (centres undefined)	AHR act 48.1
COc1cccc(C(=O)N2CCC(n3nccc3NC(=O)CCOc3ccccc3)CC2)c1	none
Cc1nc(-c2ccccc2)nc2[nH]c(-c3ccccc3)cc(=O)c12	AHR act 69.4
CS(=O)(=O)N(CC(=O)Nc1ccc(Br)cc1F)C1CCCCC1	AHR act 55
Cc1sc2nc(CN3CCOCC3)[nH]c(=S)c2c1C	none
COc1ccc(NC(=O)CN2C(=O)S/C(=C/c3cccn3-c3ccc(C(=O)O)cc3)C2=O)cc1	none (no result: PolyA inh, Platelet DG rel, AHR act, HIF act)
Cn1c(=O)n(C)c2cc(NC(=O)c3ccc(F)cc3)c(Br)cc21	none
COc1ccc2cc(C(C)C(=O)N3CCC(C(N)=O)CC3)ccc2c1 (centres undefined)	HIF act 28.3
C=CCn1c(=N)n(CC(=O)OC)c2ccccc21	none
CCOc1ccccc1Nc1ncnc2ccc(Br)cc12	AHR act 76
COc1ccc(-c2[nH]c(-c3ccc(SC)cc3)nc2SCC(=O)Nc2nccs2)cc1	AHR act 52
O=C(O)c1cc([N+](=O)[O-])ccc1NCc1ccccn1	none (no result: PolyA inh, Platelet DG rel, p-CIP stab down, HIF act)
Cc1cccc(-n2c(O)cnc2Nc2nc(C)cc(C)n2)c1	AHR act 64.8
COc1cccc(CNC(=O)CCCSc2ccccc2)c1	none
O=C(Nc1nc2c(ccc3ccccc32)s1)c1ccco1	AHR act 66
Nc1ccc(C(=O)N2CCN(S(=O)(=O)c3ccc4c(c3)OCCO4)CC2)cc1[N+](=O)[O-]	none
COc1cccc(NC(=O)CN(C)CC(=O)Nc2ccc3c(c2)OCO3)c1	none (no result: PolyA inh, Platelet DG rel, p-CIP stab down, HIF act)
O=C(/C=C1\NCC2c3ccccc3CCN2C1=O)c1ccccc1 (centres undefined)	AHR act 62
Cc1ccc2sc(NNC(=O)c3cc(=O)c4ccccc4o3)nc2c1C	AHR act 76.0
Cc1ccc(C)c(S(=O)(=O)NCCC(=O)N2CCCC(C(N)=O)C2)c1 (centres undefined)	none (no result: PolyA inh, Platelet DG rel, p-CIP stab down, HIF act)
O=C(Nc1ccc2ccccc2c1)c1ccccc1O	AHR act 48, HIF act inconclusive
CC(C)(C)NC(=S)NCc1ccncc1	none
COc1ccc(-c2cc(-c3ccccc3)nc(SCC(=O)Nc3nccs3)c2C#N)cc1	none
CCN1CCN(c2nc3c(C)cccn3c(=O)c2C=C(C#N)C#N)CC1	none (no result: AHR act)
O=C(O)c1cccc([N+](=O)[O-])c1C(=O)Nc1nc2ccccc2s1	none
O=C(/C=C/Nc1ccc(Oc2ccccc2Cl)cc1)c1ccco1	none
COCCOc1cc(-n2ccnc2SC)c(Cl)cc1Cl	none
COc1ccc2c(c1)oc1c(SCc3nc4ccccc4[nH]3)nc(C)nc12	AHR act 54 (no result: PolyA inh, Platelet DG rel, p-CIP stab down, HIF act)
COc1ccccc1C(=O)Nc1ccc(C2=NNC(=O)CC2C)cc1 (centres undefined)	Platelet DG rel 88
COc1ccc(NC(=O)CCC(=O)N(Cc2ccc(OC)c(OC)c2)c2nccs2)cc1	HIF act 170
CCC(C)c1ccc(O)c(NC(=O)c2cccnc2)c1 (centres undefined)	PolyA inh inconclusive, AHR act 60
CN(C)c1ccc(C(C(=O)NC2CCCC2)N(C(=O)c2csnn2)C2CC2)cc1 (centres undefined)	none
CCOc1ccc(S(=O)(=O)NN=C2CCN(C(C)=O)CC2)cc1	none
COc1cccc(Nc2ncnc3sccc23)c1	AHR act 52
COc1cc([N+](=O)[O-])ccc1NC(=O)CN1CCOCC1	none
Cc1ccsc1/C=N/NC(=O)CO	none
COCCn1c(SCC(=O)N2CCCCCC2)nc2c([nH]c3ccccc32)c1=O	none
CC(=O)Oc1ccc(Cl)cc1/C=C/c1ccc2ccccc2n1	AHR act 71
Cc1cccc(C(=O)O/N=C(\N)c2ccc(Cl)cc2)c1	AHR act 55, HIF act inconclusive
O=c1c2[nH]c3ccccc3c2nc2n1CCCS2	AHR act 66
CC1(C2CC2)NC(=O)N(CC(=O)Nc2ccccc2-c2ccccc2)C1=O (centres undefined)	none
CSc1nc(/C=C2\C=Nc3ccccc32)c(O)n1C	Platelet DG rel 70, AHR act 51
COc1ccc(/C=N/Nc2ccc([N+](=O)[O-])cc2)cc1Cn1cc([N+](=O)[O-])cn1	AHR act 69.4
COc1ccccc1N1CCN(C(=O)CCNS(=O)(=O)c2ccc(Br)s2)CC1	PolyA inh 91.0
CC(=O)C1=C(C)NC(SCC(=O)c2ccc(F)cc2)=C(C#N)C1c1ccco1 (centres undefined)	AHR act 64
CCCCN(C)CCNC(=O)CCNC(=O)Cn1ccc2ccccc2c1=O	none
O=S(=O)(Nc1ccc(-c2ccc3nncn3n2)cc1)c1cccs1	none (no result: p-CIP stab down)
O=C(Nc1nc2ccccc2[nH]1)Nc1ccccc1F	AHR act 48
COc1ccc(Nc2nc(-c3cccs3)cs2)cc1	AHR act 49.2
COc1ccccc1Oc1ccc(-c2cnc3ccccc3n2)cc1[N+](=O)[O-]	AHR act 55
CSc1ccccc1C(=O)Nc1nc2ccccc2[nH]1	AHR act 68
CCCOCCc1nnc(N)s1	none
O=C(Nc1ccc(C(F)(F)F)cc1)c1cccnc1N1CCOCC1	AHR act 61
O=C(Nc1cccc([N+](=O)[O-])c1)c1ccccc1	none
CCC(Oc1ccccc1)C(=O)Nc1nnc(S(=O)(=O)N2CCCC2)s1 (centres undefined)	none
CN(CC(=O)Nc1ccc(C#N)cc1)CC(=O)Nc1ccc(N2CCOCC2)cc1	none
CC(=O)Nc1ccc(NC(=O)CSc2nc3c([nH]c4ccccc43)c(=O)n2-c2ccccc2F)cc1	AHR act 58
O=C(/C=C/c1ccc2c(c1)OCO2)Nc1nncs1	AHR act 89
COc1ccc(OC)c(NC(=O)c2cnc3n(c2=O)CCS3)c1	AHR act 50
CN1CCc2c(sc(NC(=O)C3CCN(S(=O)(=O)c4cccs4)CC3)c2C(N)=O)C1	none (no result: p-CIP stab down)
CC1CCCC(C)N1C(=O)COC(=O)Cc1ccc(F)cc1 (centres undefined)	none
O=C(C1CC(=O)N(c2ccc3c(c2)OCCO3)C1)N1CCN(c2cccc(C(F)(F)F)c2)CC1 (centres undefined)	none (no result: p-CIP stab down)
O=C(Nc1ccc(N2C(=O)CCC2=O)cc1Cl)c1cccs1	none
CCOc1ccccc1Nc1cc(C)nc2ccc(C)cc12	AHR act 48 (no result: p-CIP stab down)
O=c1c(C(c2ccccc2)c2c(O)nc3n(c2=O)CCCS3)c(O)nc2n1CCCS2	none
COc1ccc(-c2[nH]c(-c3cccc(OC)c3)nc2SCC(=O)NCc2ccco2)cc1	AHR act 77 (no result: PolyA inh, Platelet DG rel, HIF act)
